# Only some compounds are listed: those with a hit (about 1.3% of all), similar ones and a draw of the others.
# Sa RN4220 lethal – kills Staphylococcus aureus RN4220. S. aureus RN4220 growth, OD600, 16 h. inhibition, % (no concentration beside the values). 0.33% of 330,000 active. AID 1259311; in the data active = inhibition above about 85%;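 note: plate controls were untreated cells for no effect and reference antibiotic for full effect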
# ugtP null kill – kills S. aureus RN4220 lacking UgtP | S. aureus RN4220 ugtP deletion, OD600 growth, 16 h | growth inhibition, % (concentration not given with the values) | 0.54% of 330,000 active; in the data active = growth inhibition above about 68%;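 note: plate controls were untreated wells for no effect and antibiotic for full effect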
# SARS 3CLpro inh – SARS-CoV 3CLpro protease inhibition; recombinant SARS-CoV 3CLpro, quenched FRET peptide cleavage; inhibition, % at 6 µM; 0.14% of 290,000 active; AID 1706; in the data active = inhibition above about 12%
# MazF activator – activators of E. coli MazEF toxin-antitoxin RNase; activation, % at 20 µM; 0.32% of 350,000 active; FAM/BHQ RNA-DNA oligo cleavage fluorescence, 5 h; in the data active = activation above about 50%
# Target sequence (P0AE70 whole entry, looked up): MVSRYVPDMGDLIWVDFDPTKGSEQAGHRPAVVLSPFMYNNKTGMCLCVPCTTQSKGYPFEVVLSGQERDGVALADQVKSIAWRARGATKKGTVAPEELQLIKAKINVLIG
# Mtb bLac sens – beta-lactam sensitization of Mtb H37Rv; M. tuberculosis H37Rv growth with meropenem, percent inhibition; inhibition, % at 25 µM; 0.27% of 330,000 active; call rule not given here;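 note: growth measured after seven days incubation then overnight dye step; 0% = bacteria only wells and 100% = bacteria with antibiotic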
# CCHFV vOTU inh – blocks the CCHF virus ovarian tumor domain protease; CCHFV vOTU protease, Pep-AMC fluorescence; inhibition, % at 11.5 µM; 0.55% of 370,000 active; AID 651958; in the data active = inhibition above about 30%; note: 0% = vehicle wells with enzyme and 100% = no enzyme wells
# Numbers without * were called inactive; ? = inconclusive; nt = no result given; + = active, no number.
SMILES,Sa RN4220 lethal,ugtP null kill,SARS 3CLpro inh,MazF activator,Mtb bLac sens,CCHFV vOTU inh
Cc1c(Cl)cccc1NC(=O)CCC(=O)NN=Cc1ccc[nH]1,-2,0,nt,nt,nt,nt
O=C(Nc1cc(F)cc(F)c1)c1ccc(NCCc2ccccc2)c([N+](=O)[O-])c1,nt,nt,1,552*,-5,3
O=C(/C=C1\C(=O)Nc2ccccc21)/C=C1\C(=O)Nc2ccccc21,15,-2,0,11,nt,-2
COc1cccc(C=NN2CCN(Cc3ccccc3)CC2)c1O,0,10,nt,nt,nt,nt
CCn1c(=O)c(C(=O)Nc2nc3ccccc3[nH]2)c(O)c2ccccc21,100*,100*,5,3,100,5
CC(C)C(NS(=O)(=O)c1ccccc1)C(=O)OCC(=O)NC(=O)c1cccn1C (configuration not stated),8,8,nt,nt,nt,nt
CC(C)CC(=O)Nc1ccccc1N1CCCC1,3,3,0,8,15,-11
CCN1CCc2c(sc(NC(=S)NC(=O)c3ccccc3)c2C#N)C1,4,17,6,62*,-13,8
COc1ccc(NC(=O)c2ccc([N+](=O)[O-])o2)cc1,14,60,-6,3,3,-7
Cc1ccc(C=C2C(=O)c3ccccc3C2=O)o1,4,8,0,91*,-8,4
Cc1ccc(-c2cc(C#N)c(=O)n(Cc3c(Cl)cccc3Cl)c2)cc1,11,2,-3,58*,2,-12
COc1ccc(OC)c(N=Cc2c(O)c3ccccc3oc2=O)c1,3,10,-4,78*,3,-8
COc1ccc(C2CC=C(C(=O)O)C(c3ccc(F)cc3)N2S(=O)(=O)c2ccc(Cl)cc2)cc1 (configuration not stated),24,19,nt,nt,nt,nt
CCCCCCCCCCn1c2c(c(=N)c3c1CCC3)CCC2,100*,100*,0,-24,100,14
CN1CCN(c2ccc(NC(=O)c3cccc(OCc4ccccc4)c3)cc2)CC1,-6,-2,-2,13,99,7
Oc1ccc2ccccc2c1C=Nc1cc(C(F)(F)F)ccc1N1CCCC1,-5,95*,1,+,5,-4
O=C(Nc1nnc(-c2ccc3c(c2)CCCC3)o1)c1ccc(Cl)cc1Cl,99*,100*,0,-7,99,9
Cc1ccc(NC(=O)/C(C#N)=C(\N)C(Cl)(Cl)Cl)nc1,10,-1,1,165*,-5,nt
CCCC(CN1CCCC1CN1C(N)=NCC1Cc1ccccc1)N1CC(Cc2ccccc2)N(CCc2ccc(Cl)c(Cl)c2)C1=N (configuration not stated),101*,101*,nt,nt,nt,nt
CCCCCCCCCCC(=O)NNC(=O)c1c(O)c2ccccc2n(CC)c1=O,97*,99*,-1,nt,0,nt
S=C(Nc1ccc(Cl)cc1)c1nc2ccccc2[nH]1,99*,96*,3,12,-3,-7
O=C(Nc1ccc2oc(-c3ccncc3)nc2c1)c1ccccc1,2,11,4,0,-9,-15
Nc1nnc(SCC(=O)c2ccc([N+](=O)[O-])cc2)s1,95*,54,-3,-4,-2,-7
Cc1ccc(C(C)C)c(OCCNC(=O)c2ccccc2O)c1,24,24,3,-3,16,4
O=C(CN1CCCCCCC1)NN=Cc1ccccc1F,3,2,nt,nt,nt,nt
SMILES,Sa RN4220 lethal,ugtP null kill,SARS 3CLpro inh,MazF activator,Mtb bLac sens,CCHFV vOTU inh
Cc1ccc(Cn2ncn3c(cc4ccccc43)c2=O)cc1,2,93*,4,-1,4,-2
Cc1ccc(C(=O)NC(=CC=Cc2ccccc2)C(=O)NCc2ccco2)cc1,3,0,nt,nt,nt,nt
O=C1Nc2ccc(Br)cc2C12NNc1ccccc1O2 (configuration not stated),85,97*,8,84*,100,9
Cc1ccc(C)c(-c2nnc(NC(=O)C3=COCCO3)o2)c1,5,6,nt,3,87,-6
C=CCC(CC(=O)N(CCO)Cc1ccccc1)C(=O)NC(COC(=O)C(CC=C)CC(=O)OC(C)(C)C)c1ccccc1 (configuration not stated),4,4,nt,nt,nt,nt
CCOC(=O)C1=C(CC)Nc2ccccc2N=C1NC(=O)Nc1ccc(Cl)c(Cl)c1,101*,100*,-1,4,99,0
C=CCN1C(=O)/C(=C2/Sc3ccc(OC)cc3N2CC)SC1=S,0,-1,0,752*,-4,-7
CC1CCc2sc(NC(=S)NC(=O)c3ccccc3)c(C#N)c2C1 (configuration not stated),-2,11,-2,-6,39,-13
CCCCCCCC(=O)N1CCN(c2cc3c(cc2F)c(=O)c(C(=O)O)cn3CC)CC1,95*,99*,2,4,47,-12
CCOC(=O)CCC(NC(=O)c1ccc(NCN2C(=O)c3ccccc3C2=O)cc1)C(=O)OCC (configuration not stated),3,-3,-1,4,11,11
CN(N=Nc1ccc([N+](=O)[O-])cc1)c1ccccc1,nt,nt,-2,+,51,11
CC(CC(=O)NC(C)(C)C)=NNC(=O)COc1ccc(C)cc1Br,2,-4,nt,nt,nt,nt
COc1cc(/C=C/C(=O)Nc2ccc(OC)c(S(=O)(=O)N3CCOCC3)c2)ccc1OC(F)F,-12,87*,nt,6,2,13
O=C(Nn1c(SCc2ccccc2F)nc2ccsc2c1=O)c1ccccc1,65,37,5,5,6,8
Cc1ccccc1-c1ccc(/C=C2/SC(N3CCOCC3)=NC2=O)o1,9,3,2,151*,56,-3
CCN(CC)c1ccc(C2C(C(=O)OC)=C(C)NC(C)=C2C(=O)OC)cc1,4,1,0,3,0,30*
CC1CCN(CC(=O)N2CCCc3c2c(=O)oc2ccc(OCc4ccccc4)cc32)CC1,14,13,1,-1,99,6
CC(=O)N1CCN(c2ccc(NC(=S)NC(=O)c3ccc(C)c([N+](=O)[O-])c3)cc2)CC1,4,90*,4,5,1,2
O=C(COc1ccccc1)N1c2ccccc2Sc2ccccc21,4,17,0,-14,-8,-16
CCCCCCCCCCCCCCCC[n+]1ccc(/C=N/O)cc1,nt,nt,10,4,68,56*
